Structures are written as SMILES. “And” between values parts separate entries of the source, which are not always exact repeats. Equal values may be shown once. Records with an inconclusive call do not appear. The source made the active and inactive calls. The calls were made as follows: active = hit-call score of the fitted dose curve at least 0.9, where 1 is the maximum; inconclusive = response in the unintended direction; inactive = score below 0.9.

Assay [1] is described as follows: ATG_XTT_Cytotoxicity: Cytotoxicity Assessment in the Attagene TRANS-FACTORIAL HepG2 Assay (AID 2283584).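 As to AC50: cells exposed to compound for 24 h before reading; active means loss of viability signal versus DMSO baseline.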 In short, it runs like this:
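XTT readout of cell number in transfected HepG2 cells, 24 h post-dosing; DMSO serves as negative control and baseline, with activity taken as loss of viability signal.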

Assay [2] has as its target Cellular tumor antigen p53 (Homo sapiens) (UniProt P04637). Kind of assay: TOX21_p53_BLA_p2_ratio: Tox21 HCT-116 p53 Agonism Beta-lactamase Assay, Ratio, Phase 2 (AID 2283592). Summed up: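 Readout: blue/green (460/530 nm) FRET emission ratio after 2 h CCF4-AM loading at room temperature, excitation 405 nm. HCT116 p53 bla cells, 16 h compound exposure at 37C, 5% CO2; agonist direction fitted against DMSO baseline.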

Assay [3] is described as follows: TOX21_p53_BLA_p3_viability: Viability Assessment in the Tox21 HCT-116 p53 Agonism Beta-lactamase Assay, Phase 3 (AID 2283593).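 Also: cells exposed to compound for 16 h before reading.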 Summed up:
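HCT116 cells, 4000/well, dosed 5 h after plating by pin transfer (217-fold dilution from DMSO stock) and incubated 16 h at 37C, 5% CO2. Viability read as ATP luminescence with CellTiter-Glo after 30 min at room temperature.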

The target in assay [4] is Cellular tumor antigen p53 (Homo sapiens) (UniProt P04637). Kind of assay: TOX21_p53_BLA_p3_ratio: Tox21 HCT-116 p53 Agonism Beta-lactamase Assay, Ratio, Phase 3 (AID 2283596). In short, it runs like this: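 Cells were seeded at 4000/well, rested 5 h at 37C, then dosed with DMSO compound solutions (217-fold dilution) for 16 h. CCF4-AM substrate was loaded for 2 h at room temperature, and the 460/530 nm emission ratio was fitted for gain of signal versus DMSO.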
Chain of Cellular tumor antigen p53 (Homo sapiens) (P04637 whole entry, looked up): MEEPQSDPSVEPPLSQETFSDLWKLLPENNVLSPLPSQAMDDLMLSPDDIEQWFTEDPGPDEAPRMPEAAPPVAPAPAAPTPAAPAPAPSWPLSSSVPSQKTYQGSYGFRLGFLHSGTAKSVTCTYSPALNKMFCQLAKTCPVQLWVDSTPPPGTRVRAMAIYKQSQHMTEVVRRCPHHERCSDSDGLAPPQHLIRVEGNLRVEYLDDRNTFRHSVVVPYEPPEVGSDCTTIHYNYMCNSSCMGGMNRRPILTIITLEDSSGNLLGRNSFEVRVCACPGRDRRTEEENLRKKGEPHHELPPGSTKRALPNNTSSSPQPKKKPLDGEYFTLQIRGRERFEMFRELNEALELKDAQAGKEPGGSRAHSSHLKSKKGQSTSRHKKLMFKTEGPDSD

Assay [5] in a line: TOX21_p53_BLA_p2_viability: Viability Assessment in the Tox21 HCT-116 p53 Agonism Beta-lactamase Assay, Phase 2 (AID 2283591).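 Also: actives lower the ATP signal meaning cytotoxicity.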 In short, it runs like this: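 HCT116 p53-bla cells, 4000/well, dosed after 5 h plating (217-fold dilution of DMSO stocks) and incubated 16 h at 37C. Viability taken as cellular ATP by CellTiter-Glo luminescence after 30 min RT; signal loss marks cytotoxicity.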

Turning to `O=C(CBr)c1ccc(O)cc1`, the call in assay [1], in assay [2], in assay [3] and in assay [4] was inactive.

`Cl[C@H]1OCCO[C@@H]1Cl`: the result in assay [1], in assay [2], in assay [3] and in assay [4] was inactive.

What is called AC50 is the concentration at which the activity in the assay is half-maximal. For `O=C1c2ccccc2C(=O)C1C(=O)C(c1ccccc1)c1ccc(Cl)cc1` (configuration not stated), the outcome in assay [1] and in assay [4] was inactive. Also, the values for the AC50 in assay [5] and in assay [3] were 29.4 µM (active) and 15.9 µM (active), respectively.

As for `Cc1cc(C(F)(C(F)(F)F)C(F)(F)F)ccc1NC(=O)c1cccc(I)c1C(=O)NC(C)(C)CS(C)(=O)=O`, the result in assay [1], in assay [2], in assay [3] and in assay [4] was inactive.

Regarding `CCOP(=S)(OCC)O/N=C(\C#N)c1ccccc1`, the molecule was classed as inactive in assay [1], in assay [5], in assay [2] and in assay [4].

Take `Nc1cccnc1`: the call in assay [1], in assay [2], in assay [3] and in assay [4] was inactive.

As to `CC(C)(C1CCC(O)CC1)C1CCC(O)CC1` (configuration not stated), the call in assay [1] and in assay [2] was inactive.

For the molecule `O=NN1CCCCCCC1`, the result in assay [1], in assay [5], in assay [2] and in assay [4] was inactive.

As to `Cc1cc(Cl)ccc1O`, the molecule was classed as inactive in assay [1], in assay [5], in assay [2] and in assay [4].

In the case of `C=CCCl`, the molecule was called inactive in assay [1], in assay [2], in assay [3] and in assay [4].

Take `CC(=Cc1ccccc1)[N+](=O)[O-]`: in assay [1], the AC50 was 23.6 µM (active). For the same molecule, the result in assay [5] and in assay [3] was inactive.

Turning to `CCCCN(CCCCO)N=O`, the call in assay [1], in assay [5] and in assay [3] was inactive.

Consider `CCOP(=S)(OCC)Oc1ccc(Cl)cc1Cl`, for which the molecule was classed as inactive in assay [1], in assay [5], in assay [2], in assay [3] and in assay [4].

Take `COP(=S)(OC)Oc1cc(Cl)c(I)cc1Cl`: the AC50 is 157 µM (active) in assay [1], 73.9 µM (active) in assay [2] and 75.1 µM (active) in assay [4]. Also, the call in assay [5] and in assay [3] was inactive.

As to `Cc1ccccc1OP(=O)(Oc1ccccc1C)Oc1ccccc1C`, the molecule was called inactive in assay [1], in assay [5], in assay [2] and in assay [4].

`Cc1cc(C(C)(C)c2ccc(O)c(C)c2)ccc1O`: the molecule was classed as inactive in assay [1], in assay [5] and in assay [4]. For the same molecule, the AC50 in assay [2] was 30.2 µM (active).

For `O=NN1CCOCC1`, the call in assay [1], in assay [2], in assay [3] and in assay [4] was inactive.

Regarding `CCN(N=O)C(N)=O`, the molecule was classed as inactive in assay [1], in assay [5], in assay [2] and in assay [4].

Regarding `O=S1(=O)OC(c2cc(Br)c(O)c(Br)c2)(c2cc(Br)c(O)c(Br)c2)c2ccccc21`, the molecule was classed as inactive in assay [1] and in assay [5]. Also, the AC50 in assay [3] is 8.86 µM (active).

In the case of `C=CC(=O)NC(C)(C)CC(C)=O`, the outcome in assay [1], in assay [5] and in assay [4] was inactive.

Consider `N#CCC#N`, for which the molecule was classed as inactive in assay [1], in assay [5], in assay [2] and in assay [4].

In the case of `COCCl`, the outcome in assay [1], in assay [2] and in assay [4] was inactive.

As to `C=CCc1ccccc1O`, the call in assay [1], in assay [2], in assay [3] and in assay [4] was inactive.

As for `CC(C)CP(=S)(S)CC(C)C`, the call in assay [1] and in assay [4] was inactive.

As for `CC(c1ccc(O)cc1)c1ccc(O)cc1`, the outcome in assay [2], in assay [3] and in assay [4] was inactive.

For the molecule `O=CCCl`, the result in assay [1], in assay [2], in assay [3] and in assay [4] was inactive.

For `CCCCC(CC)C(=O)Cl` (configuration not stated), the molecule was called inactive in assay [5], in assay [2], in assay [3] and in assay [4].

As to `Nc1nc(N)nc(Cl)n1`, the result in assay [2] was inactive.

`C#CCO`: the result in assay [2] was inactive.

On to `CCCCCCCCBr`, for which the outcome in assay [1], in assay [2] and in assay [4] was inactive.

As to `O=C=Nc1ccc(Cl)cc1`, the result in assay [5], in assay [2], in assay [3] and in assay [4] was inactive.

Take `CCNc1nc(NCC)nc(SC)n1`: the result in assay [1], in assay [2], in assay [3] and in assay [4] was inactive.

In the case of `CCCCS(=O)(=O)Cl`, the call in assay [1] and in assay [4] was inactive.

As for `O=[N+]([O-])c1cc([As](=O)(O)O)ccc1O`, the call in assay [5], in assay [3] and in assay [4] was inactive.

On to `C=C(C)[C@@H]1CC=C(C=O)CC1`, for which the molecule was called inactive in assay [1], in assay [2], in assay [3] and in assay [4].

For the molecule `CC(C=O)Cc1ccc2c(c1)OCO2` (configuration not stated), the outcome in assay [5], in assay [2], in assay [3] and in assay [4] was inactive.

For `OCCCCO`, the call in assay [5], in assay [2] and in assay [4] was inactive.

Take `Cc1cccc(N=Nc2ccc(N(C)C)cc2)c1`: the result in assay [5], in assay [2], in assay [3] and in assay [4] was inactive.

Consider `Nc1ccc(-c2ccccc2)cc1`, for which the call in assay [1], in assay [2], in assay [3] and in assay [4] was inactive.

Consider `CS(=O)(=O)c1ccc(C(=O)C2C(=O)CCCC2=O)c(Cl)c1COCC(F)(F)F`, for which the result in assay [1], in assay [2] and in assay [4] was inactive.

On to `Oc1ccc(Cc2ccc(O)cc2)cc1`, for which the call in assay [1], in assay [2] and in assay [4] was inactive.

Consider `C#C[C@]1(O)CC[C@H]2[C@@H]3CCC4=CC(=O)CC[C@]4(C)[C@H]3CC[C@@]21C`, for which the result in assay [1], in assay [2], in assay [3] and in assay [4] was inactive.

With `CCC[CH2][Sn]([Cl])([Cl])[CH2]CCC`, the AC50 in assay [5] is 552 nM (active) and 2.76 µM (active); in assay [2], 1.59 µM (active) and 14.3 µM (active); in assay [3], 2.47 µM (active) and 1.79 µM (active); in assay [4], 19.6 µM (active) and 20.1 µM (active).

As to `CC(C)C(C)(N)C#N` (configuration not stated), the molecule was called inactive in assay [5], in assay [2] and in assay [3].

On to `CC(C)=CC1C(C(=O)OCc2cccc(Oc3ccccc3)c2)C1(C)C` (configuration not stated), for which the result in assay [5], in assay [3] and in assay [4] was inactive.

Source of the values: PubChem BioAssay (EPA / NIEHS).
